Bioassay records (PubChem)
A selection: hits, their analogues and other compounds. The true share with any hit is near 12%.
Lmaj promast – inhibitors of Leishmania major promastigote growth | AID 1063 | inhibition, % at 10 µM | 9% of 200,000 active | Leishmania major promastigotes, resazurin fluorescence viability; in the data active = inhibition above about 50%;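 also: promastigotes grown with compound for 44 hours at 28 °C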
CHOP inhibitor – blocks CHOP induction under ER stress; inhibition, % at 10 µM; 3.8% of 220,000 active; CHO-K1 CHOP-promoter luciferase, tunicamycin-induced, 15-18 h;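 active = compounds that reduced the stress-induced luciferase reporter signal by more than about 70% of percent inhibition, limit read from the data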;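 also: 0% = tunicamycin plus vehicle and 100% = wells without tunicamycin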
WT yeast gro inh – growth inhibition of WT yeast, mitochondrial fusion screen. 2.1% of 190,000 active. AID 1362. mitochondrial fusion phenotypic screen, WT strain. inhibition, % at 10 µM; in the data active = inhibition above about 58%; tested in S. cerevisiae
Arbovirus anti – blocks arbovirus infection; arbovirus infection cell-based antiviral screen; inhibition, % at 10 µM; 0.37% of 200,000 active; in the data active = inhibition above about 30%
The depositor's hits bear a star; x = no result given.

SMILES	Lmaj promast	CHOP inhibitor	WT yeast gro inh	Arbovirus anti
N#CC1=C(N)N(c2ccccc2)C(c2cccc([N+](=O)[O-])c2)C1(C#N)C#N (stereo not given)	54.1*	8.6	-34.1	7.5
O=C(c1cc2ccccc2o1)N1CCN(c2ccccc2Cl)CC1	29.6	81.9*	75.1*	7.6
O=C(Cn1nc2n(c1=O)-c1ccccc1SC2)N/N=C/c1ccncc1	x	8.1	x	x
CCN(CC)S(=O)(=O)c1ccc(C(=O)NNC(=O)C2CCN(S(=O)(=O)c3ccc(Cl)cc3)CC2)cc1	-4.4	59.9	-4.6	4.2
COc1ccc(C2C(C#N)=C(N)Nc3nc4ccccc4n32)cc1 (stereo not given)	64.7*	32.8	-8.8	2.8
CCOC(=O)n1c(=O)n(Cc2ccc(Cl)c(Cl)c2)c2ccccc21	-2.9	81.3*	15.2	-23.1
O=C(CSCc1ccc(Br)cc1)NCc1ccccn1	-3.6	5.9	-9.5	-4.0
CCNC(=S)NC1CC2CCCC(C1)N2Cc1ccco1 (stereo not given)	-4.8	12.0	14.3	7.2
Cc1cccc(C(=O)Nc2ccccc2SCC2CSc3nc4ccccc4c(=O)n32)c1 (stereo not given)	-3.1	0.6	14.9	16.3
Cc1cc(C)nc(-n2nc(C)c(Br)c2Nc2ccc(Br)cc2)n1	3.7	77.0*	5.3	6.8
O=C(OCc1cncs1)c1ccccc1	-10.7	8.4	-3.8	-0.8
Cc1ccc(-c2noc(CSc3nnc(Cc4cccs4)n3-c3ccccc3)n2)cc1	7.5	61.0	30.8	-26.8
CCN(CC#CCC(O)(c1ccccc1)C1CCCC1)C(C)C (stereo not given)	67.5*	-9.4	2.8	-1.4
CNc1nc(N(C)C)nc(N(C)C)n1	-1.6	20.2	-1.4	-8.2
COc1ccc(Br)cc1CN(C)CC(=O)Nc1cccc(S(N)(=O)=O)c1	7.4	11.6	0.7	-12.0
CC(=O)/C(=C/c1ccccc1)C(=O)Nc1ccccc1C	96.1*	-76.8	46.2	-30.7
CCCOc1ccc(N2C(=O)CC(N(Cc3ccc(OC)cc3)C(=S)Nc3ccccc3)C2=O)cc1 (stereo not given)	68.5*	9.3	28.7	-8.1
COc1ccc(C)cc1S(=O)(=O)N1c2ccccc2CC1C (stereo not given)	100.1*	22.9	0.9	1.3
CNC(=O)COc1ccc(C=O)cc1OC	59.8*	42.9	3.7	-2.2
CCOC(=O)CSC1=C(C#N)C(c2ccccc2Cl)C(C(=O)OC)C(=O)N1 (stereo not given)	-1.9	11.3	12.5	-0.6
CCOC(=O)C1(Cc2ccccc2)CCN(Cc2ccc3cc(NC(C)=O)ccc3n2)CC1	13.9	14.1	5.6	-6.2
N#CC1=C(N)C2=CCCC[C@H]2[C@H](c2ccccc2)C1(C#N)C#N	31.4	-13.1	11.9	17.9
CCOC(=O)C1CCN(Cc2cnc(Oc3ccc(Cl)cc3C)s2)CC1	90.0*	38.9	24.3	2.5
Cc1ccc(-c2nn(C)c(=O)c3ccccc23)cc1S(=O)(=O)NCCN1CCOCC1	64.8*	9.3	10.5	-2.1
FC(F)(F)C(Oc1nc(NC2CCCCC2)nc(N2CCOCC2)n1)C(F)(F)F	81.2*	54.4	47.5	14.7
SMILES	Lmaj promast	CHOP inhibitor	WT yeast gro inh	Arbovirus anti
N#C/C(=C\c1ccc(N2CCCC2)c([N+](=O)[O-])c1)c1nc2ccccc2[nH]1	6.2	66.7	4.5	-7.7
COc1ccc(N=C2SC(CC(=O)Nc3cccc(Cl)c3)C(=O)N2Cc2ccco2)cc1 (stereo not given)	98.4*	56.4	33.5	-13.3
Cc1cc(Cl)c(OCCOCCN2CCC(C)CC2)c(Br)c1	99.2*	30.9	12.9	-0.9
CCc1c(C#N)c(SCCC(=O)Nc2cccc(OC)c2)nc2c1C(=O)CC(C)(C)C2	6.5	64.1	x	-18.7
CC(C)(C)c1ccc(S(=O)(=O)Nc2ccc(Cc3ccncc3)cc2)cc1	88.0*	79.3*	58.8*	12.2
CCCn1c(=S)[nH]c2cc(Cl)ccc21	x	0.9	x	x
Cc1nc(-c2cccc(NS(=O)(=O)c3ccccc3)c2)cs1	9.3	10.1	-8.4	10.6
O=C(CSc1ncccc1-c1nc2ccccc2[nH]1)N1CCN(c2ccccc2F)CC1	11.8	22.2	6.4	-5.6
O=C(OC1CCCCC1)c1ccc(NC(=O)c2ccco2)cc1	75.2*	34.2	71.2*	2.4
Cc1cccc(OCCCC(=O)Nc2ccc(N3CCCCC3)cc2)c1C	-3.5	36.5	61.5*	6.8
CCOC(=O)c1ccc(NC(=O)c2cccc(S(=O)(=O)N3c4ccccc4CC3C)c2)s1 (stereo not given)	99.2*	71.5*	29.7	-14.1
CC1CCCCN1CCCNC(=O)c1cc(Br)c(Br)[nH]1 (stereo not given)	92.7*	-2.1	14.4	-5.6
CCN(CC(=O)NC(C)C)C(=O)c1ccc(Cl)cc1	-6.0	8.9	11.4	1.1
Brc1c(OCCOCCn2cncn2)ccc2ccccc12	65.5*	18.2	7.5	2.5
CC(C)CNC(=O)c1cnn2c(C(F)(F)F)cc(C(F)(F)F)nc12	x	-3.7	x	x
